Assay results: ChEMBL document CHEMBL3988442, “University of Dundee, Small-Polar-MMV Screening Library” (2021)
Among all 48,000 compounds or so, about 13,000 (27%) showed an effect of 50% or more. The list shows a part of the results.

test system: Wolbachia pipientis; assay: Anti-Wolbachia Cell-Based Screen; assay type: functional; parameters: scale not given: in the data most compounds retested in dose-response had high values; details: 5 µM

Row | Structure (SMILES) | Percent Effect [%]
1 | O=C(NCC1(O)CCc2ccccc21)Nc1ccc2c(c1)OCO2 (configuration not stated) | -4.749
2 | CC(C)NS(=O)(=O)c1cc(C(=O)O)cc(-c2ccc3c(c2)OCO3)c1 | 10.97
3 | O=C(CN1CCCCCC1)NCCSc1cnn[nH]1 | -5.638
4 | O=C(NCCn1ccnc1-c1cc2n(n1)CCNC2)c1ccncc1 | -6.247
5 | CCOC(=O)Cn1ccc2cc(NC(=O)N3CCSCC3)ccc21 | -0.3314
6 | Cc1nc(C(C)C)ncc1C(=O)N1CCC(c2ccccc2C(=O)O)C1 (configuration not stated) | -21.75
7 | CCc1[nH]ncc1C(=O)N1CCN(c2nccc(OC)n2)CC1 | -7.097
8 | COc1cc(N2CCC3(CCN(Cc4csc(C)n4)C3=O)C2)ncn1.O=C(O)C(F)(F)F (configuration not stated) | 173.5
9 | CCN(CC)CCNC(=O)CCc1c(C)nn(-c2ccccc2Br)c1C | 111.1
10 | COc1ccc([C@@H]2CN(C(=O)CCn3cccn3)C[C@H]2NC(C)=O)cc1 | 10.72
11 | Cc1cccnc1NCCNc1cc(C(C)C)nc2ccnn12 | 101.8
12 | Cc1cc(C)nc(N2CCOC(C)(C(=O)N(C)C)C2)n1 (configuration not stated) | 205.4
13 | Cc1cc(-c2ccccc2C(=O)O)nc(C2CCCN(C(C)C)C2)n1 (configuration not stated) | 128.4
14 | Cc1nc(CN2CCN(Cc3nccn3C)CC2)no1 | 1.161
15 | Cn1nc(COCC2CC2)c2c1CN(C(=O)c1ccno1)CC2.O=C(O)C(F)(F)F | -4.068
16 | FC(F)(F)CN1CCC(CCNc2ncccn2)CC1 | -5.19
17 | COCCNC(=O)c1ccc(NCc2csc(C)n2)cc1Cl | 103.1
18 | COc1ccc(-c2nnc(CN3CCNC(=O)C3)o2)cc1 | -34.6
19 | COC(=O)c1ccc(S(=O)(=O)NC2CNC(=O)C2)cc1 (configuration not stated) | 131
20 | COc1ccc(-c2nc(CC(=O)N(C)CCC#N)cs2)cc1OC | -11.11
21 | CCC(C)(C)C(=O)NCCCOC1CCOC1 (configuration not stated) | -11.1

Row | Structure (SMILES) | Percent Effect [%]
22 | Cn1ccnc1CN1CCOCC(Cc2ccccn2)C1 (configuration not stated) | -4.289
23 | CCNC(=O)NC(=O)CN1CCOC(c2ccc(Br)cc2)C1 (configuration not stated) | -12.38
24 | CC(Cc1ccco1)NC(=O)Nc1ccc(N2CCOCC2)nc1 (configuration not stated) | -10
25 | CC(NC(=O)NCCS(C)(=O)=O)c1ccc2c(c1)CCC(=O)N2 (configuration not stated) | 98.04
26 | Cc1ccc(C(=O)N2C[C@@H](N3CCN(C)CC3)[C@H]3OCCC[C@H]32)cn1 | 115.4
27 | COC(=O)c1cccn1C1CCN(C(=O)c2ccc(C)cc2O)CC1 | 105.5
28 | Cn1ccnc1CN1CCC(c2ccnc(-c3cccc(O)c3)c2)C1 (configuration not stated) | 8.376
29 | O=C1[C@H]2CN(S(=O)(=O)c3cccs3)C[C@H]2CN1CC1CC1 | -15.27
30 | CCN1CCCN(S(=O)(=O)c2cc3ccccc3o2)CC1 | -2.661
31 | Cc1nc(CN2C(=O)C[C@H]3[C@H]2CCN3CC2CCOC2)cs1.O=C(O)C(F)(F)F (some centres not stated) | 100.2
32 | CCOCCC(=O)N1CCCN(c2ccccc2C)CC1 | 0.9002
33 | c1cnn(C2CN(CCCOc3ccc4c(c3)OCO4)C2)c1 | -8.072
34 | Cc1cc2n(n1)CC(CNCc1ccnc(-n3ccnc3C)c1)CN2 (configuration not stated) | -4.434
35 | CN1[C@H]2CC[C@@H]1CN(C(=O)c1nnc3n1CCCC3)CC2 | 1.056
36 | Cn1ccc(C(=O)N2C[C@@H]3CCN(c4cnccn4)C[C@@H]3C2)n1.O=C(O)C(F)(F)F | 6.862
37 | COCCn1ccnc1C1CCN(C(=O)c2cccc(COC)n2)CC1 | -13.9
38 | Cc1ccc(CNc2cnn(CC(F)F)c2)cc1C | -20.79
39 | CCn1nccc1S(=O)(=O)N1CCC2(CCCN(C(C)C)C2=O)C1 (configuration not stated) | -32.08
40 | COCC(C)NCc1nc(-c2ccc(C)cc2)c(-c2ccccn2)[nH]1 (configuration not stated) | 22.14
41 | O=C(O)C(F)(F)F.O=C(O)C(F)(F)F.O=C(O)C(F)(F)F.c1cc(CN2C[C@@H]3OCCN(CCN4CCCC4)[C@@H]3C2)cs1 | -11.54
42 | CC(O)c1cn(C2CCN(C(=O)C3(C)CCCCC3)CC2)nn1 (configuration not stated) | 29.6

Row | Structure (SMILES) | Percent Effect [%]
43 | O=C(O)C(F)(F)F.O=C(O)C(F)(F)F.c1ccc(OC2COC3(CCN(CC4CC4)CC3)C2)nc1 (configuration not stated) | -30.37
44 | CS(=O)(=O)CCSc1cccc(C#N)c1 | -1.405
45 | COc1cc2c(nn1)CCN(Cc1ncc(C(C)(C)C)o1)C2 | 5.733
46 | COc1ccc2c(c1)OCC(Cc1cncc(N)c1)C2 (configuration not stated) | -0.2819
47 | O=C(O)c1cc(S(=O)(=O)Nc2ccc(Cl)cc2)cc2c1OCCO2 | -1.351
48 | CCCc1noc(CCC(=O)N2CCCC(c3ccn[nH]3)C2)n1 (configuration not stated) | -9.271
49 | COCCN(C)C(=O)c1nc2c(s1)CCCN2c1ncccn1 | -1.851
50 | COCCC(=O)N1CCC(Nc2ncc(Br)cn2)CC1 | -2.915
51 | COc1ccc(C(=O)N2Cc3cc(C)ccc3OCC2CN(C)C)cc1.Cl (configuration not stated) | 72.78
52 | COc1cccc(CN2CCCC2Cn2nc(C)nc2C)c1 (configuration not stated) | 137
53 | COCCN(C)C(=O)c1ccccc1-n1cccn1 | 3.962
54 | Cc1noc(C)c1CN(C)C(=O)c1ccc2c(c1O)OC(C)(C)C2 | -18.28
55 | CC(C)(C)CN1CCCC(c2nccnc2Nc2cnccn2)C1 (configuration not stated) | 141
56 | COCCN1C[C@@H]2CN(c3cc(OC)ncn3)CCC[C@]2(C(=O)O)C1.O=C(O)C(F)(F)F | -26.02
57 | O=C(O)CCc1cn(C2CCN(c3ncccc3Cl)CC2)nn1 | -1.723
58 | N#Cc1cccc(S(=O)(=O)NC(=O)COc2ccc3c(c2)CCC3)c1 | -8.201
59 | Cc1cc(NCC2CC(=O)Nc3ccccc32)nc(C)n1 (configuration not stated) | 2.28
60 | Cc1csc(C(=O)N2CCC3(CC(N(C)c4ccncn4)C3)C2)c1 (configuration not stated) | 119.5
61 | Cc1nnc([C@@H]2CC[C@@H]3[C@@H](CCN3S(=O)(=O)C3CC3)O2)o1 | 10.23
62 | CN1CCN(C(=O)c2ncn3c2CN(C)S(=O)(=O)c2ccccc2-3)CC1.O=C(O)C(F)(F)F | 82.4
